Screens from PubChem BioAssay.
In the library only some 4.6% were active in any assay of this set; here they are far more common.
Vaccinia mCherry: qHTS for Stage-Specific Inhibitors of Vaccinia Orthopoxvirus: mCherry Reporter Primary qHTS; Vaccinia virus mCherry reporter infection, fluorescence; Potency, µM (highest dose often 36.5 µM), without a hit: at the top dose activity change, negative = inhibition, actives largely listed as inhibitors; 0.63% of 310,000 active; AID 720579, 2013; calls by dose curve; tested in A549 cells; note: nearly all actives have a fitted effect of over 35% in size
Vaccinia Venus: qHTS for Stage-Specific Inhibitors of Vaccinia Orthopoxvirus: Venus Reporter Primary qHTS; AID 720580, 2013; Potency, µM (doses to about 36.5 µM), inactives show top-dose activity change, negative = inhibition, hits mostly inhibitors; Vaccinia virus Venus reporter expression, fluorescence; 0.46% of 330,000 active; calls by dose curve; tested in A549 cells; note: nearly all actives have a fitted effect of over 30% in size
HCV inhibitor: qHTS Assay for Inhibitors of Hepatitis C Virus (HCV); Huh7.5.1 HCVcc-Cre infection, luciferase reporter, 44 h; Potency, µM (series often up to 41.8 µM), without a hit: at the highest dose activity change, negative = inhibition, hits mostly inhibitors; 3.4% of 340,000 active; active = well fitted inhibition curve with a large enough effect; inconclusive = small, poorly fitted or top-dose-only effect, or another doubt; inactive = no such curve, though single readings can be large or run the other way
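Luciferase read-out (15 sec integration) after a 15 min room-temperature substrate step quantifies HCVcc-Cre infection. Cells, 1,000 per well, had compound added 4 h post-plating, then virus at ~0.5 moi, and were cultured 44 h.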
Marburg entry inh: qHTS for inhibitors of binding or entry into cells for Marburg Virus; Marburg virus pseudotyped entry inhibition, cell reporter; Potency, µM (series often up to 37.8 µM), for inactives: at the top dose activity change, negative = inhibition, actives largely listed as inhibitors; 1.8% of 300,000 active; AID 540276, 2011; calls by dose curve; tested in HEK293 cells
LASV entry inh: qHTS for Inhibitors of binding or entry into cells for Lassa Virus | 1.2% of 300,000 active | Lassa virus pseudotype entry inhibition, cell reporter | Potency, µM (doses to about 37.9 µM), for inactives: at the highest dose activity change, negative = inhibition, actives largely listed as inhibitors; calls by dose curve; tested in HEK293 cells; note: nearly all actives have a fitted effect of over 50% in size
The depositor's hits bear a star; i = inactive; ? = inconclusive; . = no result shown; ! = not active in a repeat; [ ] = dose if it differs, or a comment. % is set by controls: 0 for no effect and ±100 for the full control effect; potency is the fitted concentration of half-maximal effect.

SMILES	Vaccinia mCherry	Vaccinia Venus	HCV inhibitor	Marburg entry inh	LASV entry inh
O=C(c1cn(-c2ccccc2)nc1-c1cccs1)N1CCOCC1	i	-6%	-6%	2%	0%
COc1ccc(C(=O)N2CCN(c3nc4ccccc4o3)CC2)cc1OC	i	-14%	11µM*	.	.
O=C(/C=C/c1cn(-c2ccccc2)nc1-c1cccs1)NCCN1CCOCC1	0%[7.34 µM]	-13%[7.34 µM]	14µM*	.	.
COCCOC(=O)C1=C(C)NC(C)=C(C(=O)OC(C)C)C1c1cccc([N+](=O)[O-])c1 (configuration not stated)	-27%	-21%	?	5.6µM*!	?
Cc1ccc(CN2CCN(C(=O)C3CCCO3)CC2)cc1 (configuration not stated)	i	2%	1%	6%	-3%
CNC(=O)[C@@H]1C[C@H](NC2CCCCCCC2)CN1Cc1cccc(OC)c1OC	-10%	-1%	.	.	.
COc1ccc(N2CCN(C(=O)c3cc(-c4cccs4)nc4ccccc34)CC2)cc1	-21%	-15%	?	11µM*	.
CCn1ccnc1CN(C)Cc1cn(C)nc1-c1ccccc1F	-10%	-8%	10%	-17%[46.1 µM]	1%[46.1 µM]
COCCOC(=O)C1=C(C)NC(C)=C(C(=O)OC/C=C/c2ccccc2)C1c1cccc([N+](=O)[O-])c1 (configuration not stated)	.	.	.	?	8.2µM*
COC(=O)C1=C(C)NC(C)=C(C(=O)OC(C)(C)CN(C)CCC(c2ccccc2)c2ccccc2)C1c1cccc([N+](=O)[O-])c1 (configuration not stated)	.	.	.	?	8.2µM*
C[C@@H]1CC[C@H]2C(=O)O[C@@H](COc3ccc(C(C)(C)C)cc3)CN2[C@@H]1c1ccc(Br)cc1	.	.	.	?	-5%[14.3 µM]
Cc1nc(NCCc2ccccc2)c2oc3ccccc3c2n1	.	.	10µM*	?	0%
CCCOc1c(Cl)cc(/C=N/O)cc1OCC	.	-26%	?	-18%	-1%
Cc1c2cnn(-c3ccccc3)c(=O)c2c(C)n1CC(=O)NCCc1ccc(Cl)cc1	-9%	-5%	.	21%[46.1 µM]	-5%[46.1 µM]
CCCOc1c(Br)cc(/C=N/O)cc1OC	.	?	-12%	10µM*	-15%
CN(CC(=O)Nc1ccccc1Br)C(=O)c1cc(Cl)nc2ccccc12	.	.	-32%	.	.
CC(=O)OC1CC(OC2C(O)CC(OC3C(O)CC(OC4CCC5(C)C(CCC6C5CC(O)C5(C)C(C7=CC(=O)OC7)CCC65O)C4)OC3C)OC2C)OC(C)C1OC1OC(CO)C(O)C(O)C1O (configuration not stated)	2.5µM*	0.89µM*	0.56µM*	.	.
COC(=O)[C@@H](NC(=O)C1CCCN(c2nc(C)c3ccc(C)cc3n2)C1)C(C)C (some centres not stated)	-12%	-4%	.	.	.
CC(C)(C)c1cc(C(=O)CCN2CCOCC2)cc(C(C)(C)C)c1O	11µM*	?	-23%	-1%	-2%
CCOC(=O)C1=C(C)NC(C)=C(C(=O)OC)[C@H]1c1cccc([N+](=O)[O-])c1	25%	-20%	.	-20%	.
CCOc1cc(/C=N/O)cc(Cl)c1OC	.	-11%	11µM*	20%	4%
CC1(C)CSC(=NCc2ccccc2)N1	.	.	10µM*	7%	5%
COc1ccc(-c2cc(C(=O)N3CCN(c4ccccc4)CC3)c3ccccc3n2)cc1OC	.	5%	?	?	4.5µM*
C[C@H]1O[C@@H](O[C@H]2[C@@H](O)C[C@H](O[C@H]3[C@@H](O)C[C@H](O[C@H]4CC[C@@]5(C)[C@H](CC[C@@H]6[C@@H]5C[C@@H](O)[C@]5(C)[C@@H](C7=CC(=O)OC7)CC[C@]65O)C4)O[C@@H]3C)O[C@@H]2C)C[C@H](O)[C@@H]1O	?	0.28µM*	?	0.13µM*	0.15µM*
Cc1ccc(-c2nc(CN3CCN(C(=O)C4CCCO4)CC3)cs2)cc1 (configuration not stated)	i	-20%	.	18µM*	?
SMILES	Vaccinia mCherry	Vaccinia Venus	HCV inhibitor	Marburg entry inh	LASV entry inh
Oc1ccccc1CNc1ccc2c(c1)OCCO2	?	-8%	13%	-10%[46.1 µM]	18%[46.1 µM]
CCn1ccnc1CN(C)Cc1cn(-c2ccccc2)nc1-c1ccc(OC)cc1F	-15%	-6%	?	10µM*	?
COC(=O)C=P(c1ccccc1)(c1ccccc1)c1ccccc1	.	.	.	30%[14.2 µM]	?
COc1ccccc1-c1ccnc(-n2ncc(C(=O)N(C)C(C)c3ccon3)c2C2CC2)n1 (configuration not stated)	-10%	2%	.	.	.
CC1O[C@@H](O[C@@H]2C(O)C[C@H](O[C@@H]3C(O)C[C@@H](OC4CC[C@@]5(C)C6CC[C@]7(C)C(C8=CC(=O)OC8)CC[C@@]7(O)C6CC[C@@H]5C4)OC3C)OC2C)CC(O)[C@H]1O (some centres not stated)	?	0.28µM*	.	.	.
COc1ccc(-c2cc(C(=O)N3CCCCCC3)c3ccccc3n2)cc1OC	-6%	-13%	.	.	.
C#CCOc1c(Br)cc(/C=N/O)cc1OCC	.	-11%	2.2µM*	8%	?
c1csc(CNc2ccc3c(c2)OCCO3)c1	-23%	-15%	?	1µM*	?
CCOC(=O)C1=C(C)NC(C)=C(C(=O)OC)C1c1cccc([N+](=O)[O-])c1 (configuration not stated)	-6%	-20%	?	2.5µM*!	?
COc1ccc(-c2cc(C(=O)N(C)CC(=O)Nc3ccccc3Br)c3ccccc3n2)cc1OC	i	-2%	20µM*	?	?
C[C@H]1O[C@@H](O[C@H]2[C@@H](O)C[C@@H](O[C@H]3[C@@H](O)C[C@H](O[C@H]4CC[C@@]5(C)[C@H](CC[C@@H]6[C@@H]5CC[C@]5(C)[C@@H](C7=CC(=O)OC7)CC[C@]65O)C4)O[C@@H]3C)O[C@@H]2C)C[C@H](O)[C@@H]1O	13µM*	0.025µM*	.	.	.
CCOc1cc(/C=N/O)cc(Br)c1OCC	.	.	?	13%	-22%
CN(C)c1ccc(N=Cc2cccn2C)cc1	?	?	?	?	6.3µM*
COC(=O)C1=C(C)NC(C)=C(C(=O)OCCN(C)Cc2ccccc2)[C@@H]1c1cccc([N+](=O)[O-])c1	.	.	.	8.2µM*	.
COC(=O)C1=C(C)NC(C)=C(C(=O)O[C@@H]2CCCN(Cc3ccccc3)C2)[C@@H]1c1cccc([N+](=O)[O-])c1	-8%	-27%	?	.	.
O=C(c1cn(-c2ccccc2)nc1-c1cccs1)N1CCN(c2ccccc2)CC1	.	.	7.1µM*	?	-28%
COc1ccc(-c2cc(C(=O)N3CCCCCC3)c3ccccc3n2)cc1	?	-23%	?	-11%	17%
CCOC(=O)C1=C(CCc2ccccc2)NC(=O)NC1c1cccc([N+](=O)[O-])c1 (configuration not stated)	-29%	?	?	.	.
